# Luc counter: blocks Kinase-Glo luciferase, a counter-screen artifact; Potency, µM (top dose mostly 38.3 µM), for the others: top-dose activity change, negative = inhibition, actives largely listed as inhibitors; Q27757; 0.28% of 200,000 active; Kinase-Glo luciferase, ATP luminescence, 8 min; AID 1379; further: on the % scale 0 is the no-effect control and ±100 the full control effect; nearly all actives have a fitted effect of over 60% in size
#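 Inhibition of Kinase-Glo luciferase light generation was assessed at 10 uM ATP in pH 7.2 imidazole buffer, with luminescence measured after eight minutes at ambient temperature.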
# Rab9 prom act: Rab9 promoter activation; Huh7 Rab9 promoter-luciferase reporter, luminescence, 24 h; Potency, µM (highest dose often 9.22 µM), inactives show top-dose activation, negative = inhibition, hits mostly activators; 2.8% of 320,000 active; AID 485297; further: % of control where 0% means no effect; nearly all actives have a fitted effect of over 60% in size
#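 Huh7 cells stably carrying a Rab9 promoter-luciferase reporter, 1500 cells per well in OP-MEM I with 10% FBS, treated with compound 24 hours at 37C. Luciferase activity read by luminescence after 10 minutes with Amplite reagent.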
# SMN2 splice up: enhancers of SMN2 splice variant expression. HEK293 SMN2-luciferase splicing reporter, luminescence, 30-36 h. AID 1458. Potency, µM (series often up to 46.1 µM), for the others: top-dose activity change, positive = activation, hits mostly activators. 2.8% of 210,000 active; further: % of control where 0% means no effect; nearly all actives have a fitted effect of over 55% in size
#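 HEK293 cells carry an SMN2 minigene-luciferase reporter in which exon 7 inclusion puts luciferase in frame. Cells were seeded at 2000 cells/well, attached for 10-12 hours, then exposed to compounds for 30-36 hours at 37C before ONE-Glo luminescence.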
# ELG1 genotoxic: genotoxicity induction in ELG1-luciferase HEK293T cells. HEK293T ELG1-luciferase reporter, luminescence, 16 h. 1.3% of 330,000 active. Potency, µM (doses to about 46 µM), for the others: top-dose activity change, positive = activation, hits mostly activators; further: % of control where 0% means no effect; nearly all actives have a fitted effect of over 60% in size
#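 DMSO vehicle served as control against compound-treated ELG1-luciferase HEK293T cells; exposure lasted 16 hr at 37 °C and 5% CO2, followed by ONE-Glo luminescence detection after 30 min.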
# NPC1 prom act: NPC1 promoter activation. Huh7 NPC1 promoter luciferase reporter, 24 h. Potency, µM (doses to about 9.22 µM), without a hit: at the top dose activation, actives largely listed as activators. 2.4% of 320,000 active. AID 485313; further: % of control where 0% means no effect; nearly all actives have a fitted effect of over 60% in size
#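 In 1536-well qHTS, Huh7 cells harboring an NPC1 promoter–luciferase construct received compound for 24 h; activation was quantified by luminescence following luciferase reagent addition.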
# FLuc counter: counter-screen for miR-21 project: firefly luciferase inhibitors or activators | P08659 | purified FLuc, Km substrates, luminescence inhibition | Potency, µM (series often up to 57.5 µM), without a hit: top-dose activity change, negative = inhibition, hits mostly inhibitors | 6.9% of 360,000 active;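 further: plate controls were vehicle for no effect and reference inhibitor for full effect; nearly all actives have a fitted effect of over 55% in size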
# Target sequence (P08659 whole entry, looked up): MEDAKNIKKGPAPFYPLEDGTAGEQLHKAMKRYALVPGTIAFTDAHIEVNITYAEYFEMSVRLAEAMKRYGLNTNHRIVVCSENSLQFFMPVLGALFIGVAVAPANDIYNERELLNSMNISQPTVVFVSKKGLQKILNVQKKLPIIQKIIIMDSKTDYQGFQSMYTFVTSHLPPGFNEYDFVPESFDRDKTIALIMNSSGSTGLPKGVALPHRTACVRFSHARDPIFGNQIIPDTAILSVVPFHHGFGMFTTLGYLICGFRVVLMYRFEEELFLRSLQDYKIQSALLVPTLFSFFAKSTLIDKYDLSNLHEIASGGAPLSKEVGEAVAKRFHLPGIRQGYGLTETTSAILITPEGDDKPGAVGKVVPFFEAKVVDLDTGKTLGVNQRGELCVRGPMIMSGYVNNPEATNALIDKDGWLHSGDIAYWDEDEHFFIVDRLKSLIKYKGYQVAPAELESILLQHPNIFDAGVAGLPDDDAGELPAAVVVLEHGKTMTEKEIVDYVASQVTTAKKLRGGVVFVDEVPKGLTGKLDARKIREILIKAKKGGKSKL
#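 Purified P. pyralis luciferase (10nM final) with 10uM D-luciferin and 10uM ATP (Km levels) in 50mM Tris acetate pH 7.5, 10mM Mg acetate, 0.01% Tween-20, 0.05% BSA; qHTS 6-point titration, ~60 µM downward; luminescence read.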
# * marks the source's active call; other numbers are inactive results; ? = inconclusive; · = not tested or not shown; [ ] = remark or other dose. An excerpt weighted towards active compounds, which were near 7.4% of everything screened. The call rests on the fitted dose curve; in most records, active means well fitted curve in the direction sought with a large enough effect; inconclusive means small, poorly fitted or top-dose-only effect, or another doubt; inactive means no such curve, though single readings can be large; an effect the other way counts as inactive or inconclusive. Potency means the concentration at half of the fitted maximal effect.
SMILES,Luc counter,Rab9 prom act,SMN2 splice up,ELG1 genotoxic,NPC1 prom act,FLuc counter
CCN(CC)S(=O)(=O)c1cc(C(=O)Oc2cccc(-c3cnc4ccccc4n3)c2)ccc1OC,-1.6%,?,12.6µM*,9.8%,?,-17.1%
O=C(COc1ccc(Br)cc1Cl)NC(=O)NC1CCCC1,·,?,·,?,29.3%,9.53µM*
S=C(NC1CCCCC1)N(CCc1ccccc1)CCc1ccccc1,·,-0.7%,·,-3.1%,1.4%,1.5%
COc1ccc2nc(NC(=O)CN3CCN(C)CC3)sc2c1,-0.8%,-3.2%,-10.7%,9.6%,0.7%,?
NC(=O)/C=C\c1cn(-c2ccccc2)nc1-c1ccc2c(c1)OCCO2,1.9%,-5.2%,-7.7%,-2.6%,-1.9%,-15.6%
COc1ccc(-n2cnc3ccccc32)cc1,1.1%,2.9%,-10.0%,-15.4%,4.0%,?
CCCCC/C=C\C\C=C/C=C/C=C/[C@@H](SCC(NC(C)=O)C(=O)O)[C@@H](O)CCCC(=O)O (some centres undefined),1.6%,·,-1.9%,·,·,·
CC(NC(=O)c1ccc(S(=O)(=O)Nc2ccccc2Cl)cc1)c1ccncc1 (centres undefined),·,·,·,-2.1%,·,·
Fc1ccccc1/C=N/Nc1nc(-c2ccccn2)nc2ccccc12,·,-28.1%,·,8.9%,-24.2%,9.53µM*
CCCCOC(=O)NC(NCC(O)c1ccccc1)(C(F)(F)F)C(F)(F)F (centres undefined),6.5%,1.4%,-10.8%,-10.9%,-4.1%,1.2%
Cc1nn(-c2ccccc2)c(/N=C/c2ccc(O)cc2)c1-c1ccccc1,1.7%,?,17.8µM*,14.1%,?,-5.3%
Cc1ccc(-c2nc3cnccn3c2Nc2ccc3c(c2)OCO3)o1,1.7%,-1.1%,19.8%,2.6%,-1.3%,-14.6%
CCCC(C(=O)O)n1c(O)c(C=C2N=c3ccccc3=N2)sc1=S (centres undefined),·,3.3%,·,-1.3%,-2.3%,?
S=C(Nc1cccc2ccccc12)NC1CCCCC1,-1.2%,?,?,?,18.6%,19µM*
N#C/C(=N\Nc1ccc([N+](=O)[O-])cc1)C(=N)N1CCOCC1,·,2.82µM*,·,?,?,?
Cc1ccc(CNC(=O)CCCOc2cc(=O)n(C)c3ccccc23)o1,1.7%,-0.2%,?,?,-10.4%,-1.6%
COc1cccc(/C=N\NC(=O)c2ccc(C)nc2)c1,·,13.1%,·,11.5%,22.7%,19µM*
COC(=O)NC(C(=O)OC)(C(=O)OC)c1ccccc1,-0.1%,·,9.3%,·,·,·
COCCCNc1ncnc2sc3c(c12)CCC(C)C3 (centres undefined),-4.3%,-0.1%,-21.5%,-0.7%,-1.9%,?
Cc1cc(C)n(-c2ccc(C(=O)NC3=NCCS3)cc2)n1,-3.3%,3.16µM*,?,?,?,15.1µM*
COc1ccc(-c2csc(/C(C#N)=C\c3ccc(OC)c([N+](=O)[O-])c3)n2)cc1,-2.8%,-4.7%,-13.3%,-3.4%,-3.2%,1.7%
COc1cccc(/C=C2\SC(=S)N(CC(=O)N(C)C3CCS(=O)(=O)C3)C2=O)c1 (centres undefined),·,-2.1%,·,4.6%,-1.2%,10.7µM*
CC(=O)Nc1cc(O)cc(O)c1,·,-1.0%,·,1.6%,0.8%,-0.6%
COc1ccc(-c2cn(-c3ccccc3)nc2C(=O)O)cc1OC,·,-0.7%,·,-0.6%,-0.3%,12µM*
O=C(CNC(=O)c1ccccc1)OC1CCCCC1,-3.8%,0.891µM*,12.6µM*,?,3.98µM*,12µM*
SMILES,Luc counter,Rab9 prom act,SMN2 splice up,ELG1 genotoxic,NPC1 prom act,FLuc counter
Cc1c2ccccc2c(C)c2c1ccc1ccccc12,·,?,3.0%,18.3µM*,21.9%,13.5µM*
Cc1ccc(-n2c(=O)cc(N3CCC(C)CC3)[nH]c2=O)cc1,-0.3%,5.3%,-13.7%,-1.9%,-1.1%,0.4%
COc1ccc(OCC(=O)OC(C)CN2CCOCC2)cc1 (centres undefined),-1.1%,-2.5%,2.82µM*,2.4%,-1.6%,2.1%
Cc1cc(NS(=O)(=O)c2ccc(Nc3nc(-c4ccc(C)c(C)c4)cs3)cc2)no1,2.8%,-2.1%,-16.2%,-2.5%,-2.5%,?
O=C(O)c1cccc(N/N=C/c2sc(N3CCOCC3)nc2-c2ccccc2)c1,-10.6%,2.82µM*,17.4%[1.84 µM],14.6µM*,3.98µM*,1.2µM*
COc1ccc(Nc2ncc(C(=O)N3CCC(C(N)=O)CC3)c3ccccc23)cc1,-2.7%,-6.6%,14.4%,0.2%,-0.6%,-6.2%
O=c1c2ccccc2nc(/C=C/c2c[nH]c3ccccc23)n1CCO,5.0%,?,·,11.9%,?,10.7µM*
O=C(O)CCc1ccc(-c2ccc(Br)cc2)o1,-1.3%,5.4%,5.1%,4.4%,11.2%,15.1µM*
COc1ccccc1C(=O)Nc1cccc(C(=O)c2ccccc2)c1,·,0.8%,·,2.3%,-2.4%,16.9µM*
Cc1cc(C(=O)CSc2ncnc3ccccc23)c(C)n1C1CC1,·,-6.2%,·,0.1%,15.5%,?
CCCC(C(=O)N(C)CC(=O)Nc1ccc(N2CCOCC2)cc1)c1ccccc1 (centres undefined),·,-0.5%,·,0.8%,-1.0%,-0.6%
Cc1ccccc1-c1cc(=O)c2ccccc2o1,·,·,·,6.7%,·,·
O=C(Nc1nc2ccc(S(=O)(=O)N3CCCC3)cc2s1)c1ccccn1,2.3%,?,-22.0%,-7.5%,26.3%,?
COc1cccc(NC(=O)Nc2ccc3nc(N4CCN(C)CC4)cc(C)c3c2)c1,·,·,·,·,·,12µM*
CCOc1ccc(NC(=O)CNS(=O)(=O)c2ccc(Br)s2)cc1,·,·,-9.3%,·,·,-13.8%
CN1CCc2c(sc3c2C(=O)NC(c2cccc(OC(=O)c4cccs4)c2)N3)C1 (centres undefined),1.7%,3.2%,?,18.9%,0.9%,16.9µM*
COc1ccc(-c2noc(-c3ccccc3Cl)n2)cc1OC,-20.1%,2.51µM*,5.62µM*,?,3.16µM*,2.69µM*
CCn1c(C)nc2cc(C(=O)N/N=C/c3ccccc3C)ccc21,-4.1%,1.12µM*,15.8µM*,?,1.78µM*,10.7µM*
CC(=O)N1CC2(CC2)CC1c1ccccc1 (centres undefined),-2.0%,·,-12.6%,·,·,·
COc1ccc(NC(=S)Nc2cc(C)[nH]n2)cc1Cl,·,?,·,15.2%,?,16.9µM*
O=C(/C=C/c1ccccc1)NC(=O)c1ccccc1O,·,?,·,?,?,1.69µM*
